In the supplement of paper PMC9262897, “Low-cost anti-mycobacterial drug discovery using engineered E. coli” (Nature Communications, 2022):
Structures can show the parent of a compound that is named as a salt. ± gives the standard deviation of the averaged measurements.

What was measured:
Experiment in all cases: growth (OD600 after 10 h); higher = more growth (less inhibition)
[1] = system: E. coli TESEC Alr+ wild-type control; details: compound 0.1 mM; raw OD600 reference: median of DMSO wells 0.241, cell-free background 0.041
Protocol: (§1)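 TESEC Mtb Alr E. coli, or the Alr+ wild-type control, in 384-well plates with Prestwick library compounds at 0.1 mM and 1% DMSO, across arabinose induction levels of 1E3 to 1E7 nM. Growth is read as OD600 after 10 h at 37 °C in triplicate biological replicates.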

[2] = system: E. coli TESEC Mtb Alr; details: compound 0.1 mM
Protocol: as §1

[3] = system: E. coli TESEC Mtb Asd; details: compound 0.1 mM
Protocol: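 TESEC E. coli strains in which the native enzyme is deleted and replaced by arabinose-inducible Mtb Asd, DapB, CysH or TrpD, each grown in its selective medium. Strains were screened against the Prestwick library at 0.1 mM and 1% DMSO in 384-well format at low and high arabinose induction. Growth is read as OD600 after 10 h in triplicate.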

[4] = system: E. coli TESEC Alr+ wild-type control; details: compound 0.1 mM; raw OD600 reference: median of DMSO wells 0.49, cell-free background 0.052
Protocol: (§2)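 TESEC Mtb Alr E. coli (ΔaraC ΔtolC ΔentC Δalr ΔdadX, arabinose-inducible Mtb Alr) or the Alr+ wild-type control strain, grown in defined M9-fructose medium without D-alanine in 96-well plates with Prestwick library compounds at 0.1 mM and 1% DMSO. Low Alr induction is 0.1 µM arabinose and high induction is 10 mM arabinose.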

[5] = system: E. coli TESEC Mtb Alr; details: compound 0.1 mM; remark: listed apart in the source
Protocol: as §2

[6] = arabinose 1000 nM, raw OD600 reference: median of DMSO wells 0.294, cell-free background 0.041
[7] = arabinose 10000 nM, raw OD600 reference: median of DMSO wells 0.264, cell-free background 0.041
[8] = arabinose 100000 nM, raw OD600 reference: median of DMSO wells 0.201, cell-free background 0.041
[9] = arabinose 1000000 nM, raw OD600 reference: median of DMSO wells 0.193, cell-free background 0.041
[10] = arabinose 10000000 nM, raw OD600 reference: median of DMSO wells 0.146, cell-free background 0.041
[11] = arabinose induction (level): High, raw OD600 reference: median of DMSO wells 0.331, cell-free background 0.041
[12] = arabinose induction (level): Low, raw OD600 reference: median of DMSO wells 0.417, cell-free background 0.041
[13] = arabinose 100 nM, raw OD600 reference: median of DMSO wells 0.413, cell-free background 0.052
[14] = arabinose 10000000 nM, raw OD600 reference: median of DMSO wells […], cell-free background 0.052

Structure (SMILES)	growth [1]	growth [2, 6]	growth [2, 7]	growth [2, 8]	growth [2, 9]	growth [2, 10]	growth [3, 11]	growth [3, 12]	growth [4]	growth [5, 13]	growth [5, 14]
COc1cc(C(=O)NCc2ccc(OCCN(C)C)cc2)cc(OC)c1OC [Trimethobenzamide hydrochloride]	0.2204 ± 0.0014	0.295 ± 0.0097	0.254 ± 0.011	0.201 ± 0.017	0.158 ± 0.0074	0.159 ± 0.0019	0.227 ± 0.059	0.385 ± 0.015	0.464 ± 0.066	0.412 ± 0.005	0.354 ± 0.022
CCc1nc(N)nc(N)c1-c1ccc(Cl)cc1 [Pyrimethamine]	0.1323 ± 0.0013	0.123 ± 0.0079	0.0978 ± 0.0026	0.123 ± 0.0035	0.0795 ± 0.0019	0.139 ± 0.002	0.17 ± 0.024	0.179 ± 0.015	0.5321 ± 0.0036	0.401 ± 0.026	0.261 ± 0.018
CCOc1cc(CC(=O)N[C@@H](CC(C)C)c2ccccc2N2CCCCC2)ccc1C(=O)O [Repaglinide]	0.185 ± 0.0042	0.199 ± 0.0075	0.26 ± 0.024	0.175 ± 0.0084	0.174 ± 0.0073	0.155 ± 0.01	0.282 ± 0.03	0.247 ± 0.032	0.482 ± 0.005	0.4 ± 0.0047	0.306 ± 0.014
CCN(CC)CCOC(=O)C(c1ccccc1)C1CCCCC1 (stereo not drawn) [Drofenine hydrochloride]	0.149 ± 0.0031	0.203 ± 0.017	0.218 ± 0.0035	0.16 ± 0.0022	0.0678 ± 0.00092	0.1432 ± 0.00046	0.119 ± 0.0039	0.271 ± 0.017	0.428 ± 0.026	0.407 ± 0.019	0.168 ± 0.058
Cc1cccc(Nc2ccncc2S(=O)(=O)NC(=O)NC(C)C)c1 [Torsemide]	0.222 ± 0.005	0.29 ± 0.012	0.257 ± 0.019	0.168 ± 0.012	0.17 ± 0.0046	0.16 ± 0.0021	0.228 ± 0.029	0.353 ± 0.095	0.477 ± 0.021	0.403 ± 0.016	0.326 ± 0.025
NS(=O)(=O)c1cc2c(cc1Cl)NC(C(Cl)Cl)NS2(=O)=O (stereo not drawn) [Trichlormethiazide]	0.243 ± 0.0058	0.296 ± 0.021	0.278 ± 0.0046	0.2 ± 0.013	0.195 ± 0.015	0.139 ± 0.0024	0.331 ± 0.037	0.448 ± 0.033	0.631 ± 0.095	0.408 ± 0.0097	0.357 ± 0.01
Cc1nc(=O)c2cc(CN(C)c3ccc(C(=O)N[C@@H](CCC(=O)O)C(=O)O)s3)ccc2[nH]1 [Raltitrexed]	0.229 ± 0.012	0.259 ± 0.0086	0.358 ± 0.013	0.171 ± 0.02	0.173 ± 0.0097	0.162 ± 0.0053	0.269 ± 0.05	0.4225 ± 0.0017	0.606 ± 0.055	0.409 ± 0.016	0.322 ± 0.011
CC[C@H](C)[C@H](N)C1=N[C@H](C(=O)N[C@@H](CC(C)C)C(=O)N[C@H](CCC(=O)O)C(=O)N[C@H](C(=O)N[C@H]2CCCCNC(=O)[C@H](CC(N)=O)NC(=O)[C@@H](CC(=O)O)NC(=O)[C@H](Cc3cnc[nH]3)NC(=O)[C@@H](Cc3ccccc3)NC(=O)[C@H]([C@@H](C)CC)NC(=O)[C@@H](CCCN)NC2=O)[C@@H](C)CC)CS1 [Bacitracin]	0.306 ± 0.0084	0.324 ± 0.0095	0.252 ± 0.0038	0.387 ± 0.0099	0.176 ± 0.0086	0.214 ± 0.013	0.298 ± 0.05	0.269 ± 0.054	0.49 ± 0.073	0.421 ± 0.015	0.348 ± 0.028
CC(=O)Nc1c(I)c(C(=O)N[C@H]2C(O)O[C@H](CO)[C@@H](O)[C@@H]2O)c(I)c(N(C)C(C)=O)c1I (stereo partly drawn) [Metrizamide]	0.246 ± 0.014	0.307 ± 0.014	0.273 ± 0.0038	0.238 ± 0.034	0.188 ± 0.0051	0.16 ± 0.0066	0.247 ± 0.017	0.352 ± 0.0067	0.61 ± 0.014	0.403 ± 0.012	0.334 ± 0.011
Clc1ccc(COC(Cn2ccnc2)c2ccc(Cl)cc2Cl)c(Cl)c1 (stereo not drawn) [Miconazole]	0.0977 ± 0.098	0.201 ± 0.11	0.03953 ± 0.00021	0.0741 ± 0.0079	0.03923 ± 0.00025	0.141 ± 0.061	0.0471 ± 0.00055	0.0481 ± 0.0013	0.137 ± 0.03	0.051 ± 0.0039	0.083 ± 0.0044
CC1(C)NC(=O)N(c2ccc([N+](=O)[O-])c(C(F)(F)F)c2)C1=O [Nilutamide]	0.216 ± 0.017	0.273 ± 0.0069	0.256 ± 0.003	0.189 ± 0.012	0.153 ± 0.0033	0.142 ± 0.0062	0.281 ± 0.1	0.399 ± 0.042	0.552 ± 0.064	0.396 ± 0.013	0.295 ± 0.017
CC(=O)N(CC(C)C(=O)O)c1c(I)cc(I)c(N)c1I (stereo not drawn) [Iocetamic acid]	0.213 ± 0.007	0.274 ± 0.0081	0.289 ± 0.0072	0.2 ± 0.01	0.265 ± 0.003	0.144 ± 0.0039	0.36 ± 0.022	0.268 ± 0.021	0.509 ± 0.026	0.183 ± 0.11	0.397 ± 0.011
CC(=O)CC(c1ccccc1)c1c(O)c2ccccc2oc1=O (stereo not drawn) [Warfarin]	0.251 ± 0.012	0.273 ± 0.007	0.2271 ± 0.0011	0.139 ± 0.0062	0.15 ± 0.0059	0.126 ± 0.0063	0.351 ± 0.065	0.391 ± 0.072	0.492 ± 0.081	0.39 ± 0.0054	0.342 ± 0.012
COc1cc(C(=O)OCCCN2CCCN(CCCOC(=O)c3cc(OC)c(OC)c(OC)c3)CC2)cc(OC)c1OC [Dilazep dihydrochloride]	0.174 ± 0.0063	0.264 ± 0.034	0.291 ± 0.0076	0.18 ± 0.0077	0.118 ± 0.0022	0.154 ± 0.0029	0.232 ± 0.023	0.35 ± 0.051	0.416 ± 0.034	0.417 ± 0.012	0.316 ± 0.029
Cn1c(=O)c2c(ncn2C)n(C)c1=O [Caffeine]	0.233 ± 0.0046	0.28 ± 0.0091	0.277 ± 0.0046	0.2 ± 0.016	0.215 ± 0.0057	0.14 ± 0.0044	0.304 ± 0.065	0.352 ± 0.11	0.617 ± 0.065	0.412 ± 0.0085	0.369 ± 0.006
CC(=O)[C@@]12O[C@](C)(c3ccccc3)O[C@@H]1C[C@H]1[C@@H]3CCC4=CC(=O)CC[C@]4(C)[C@H]3CC[C@@]12C [Algestone acetophenide]	0.232 ± 0.0045	0.323 ± 0.053	0.265 ± 0.029	0.173 ± 0.031	0.115 ± 0.0061	0.211 ± 0.0087	0.231 ± 0.0044	0.278 ± 0.038	0.381 ± 0.016	0.413 ± 0.011	0.117 ± 0.013
O=S(=O)(O)CCS [Mesna]	0.2377 ± 0.0019	0.282 ± 0.0091	0.28 ± 0.0078	0.193 ± 0.012	0.206 ± 0.016	0.13 ± 0.0052	0.341 ± 0.079	0.371 ± 0.058	0.513 ± 0.074	0.4246 ± 0.0021	0.337 ± 0.0046
Cc1[nH]c(=O)c(C#N)cc1-c1ccncc1 [Milrinone]	0.199 ± 0.0031	0.27 ± 0.0094	0.229 ± 0.0033	0.169 ± 0.018	0.136 ± 0.0068	0.148 ± 0.0037	0.304 ± 0.06	0.329 ± 0.054	0.636 ± 0.046	0.43 ± 0.0055	0.305 ± 0.0071
